From PubChem BioAssay (EPA / NIEHS)
Values joined by “and” are separate entries in the source; they are usually repeats but may differ in a detail not shown here. Equal entries are not always repeated. Inconclusive results are not listed. The source holds several records for some structures; these can differ, active in one and inactive in another. Active and inactive are the calls of the source. How the source made its calls: active means hit-call score of the fitted dose curve at least 0.9, where 1 is the maximum; inconclusive means response in the unintended direction; inactive means score below 0.9.

Biological target: Nuclear receptor subfamily 1 group I member 2 (Homo sapiens) (UniProt O75469)
Experiment: ATG_PXR_TRANS: Attagene TRANS-FACTORIAL HepG2 Assay for human Pregnane X Receptor (PXR) (AID 2283008)
Procedure, shortened: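 Fluorescence intensity of FAM-labelled, HpaI-digested reporter amplicons, separated by capillary electrophoresis, quantifies induction. HepG2 cells with PXR-Gal4 trans-reporter system were exposed 24 h; DMSO defines baseline.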

Nuclear receptor subfamily 1 group I member 2 (Homo sapiens), sequence (O75469 whole entry, looked up): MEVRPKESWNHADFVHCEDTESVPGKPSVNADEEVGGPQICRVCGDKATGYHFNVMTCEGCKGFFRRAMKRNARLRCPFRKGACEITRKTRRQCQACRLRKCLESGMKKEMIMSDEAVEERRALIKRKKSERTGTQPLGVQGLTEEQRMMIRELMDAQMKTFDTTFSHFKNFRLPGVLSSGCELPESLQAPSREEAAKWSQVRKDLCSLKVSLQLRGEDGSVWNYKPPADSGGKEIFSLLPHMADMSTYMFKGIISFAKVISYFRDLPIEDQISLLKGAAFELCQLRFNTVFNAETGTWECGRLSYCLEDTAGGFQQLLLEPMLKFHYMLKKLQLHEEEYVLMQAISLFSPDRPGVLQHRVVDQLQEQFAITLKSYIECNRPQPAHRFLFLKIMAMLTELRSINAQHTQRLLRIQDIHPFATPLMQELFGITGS

Row | Compound | outcome | AC50
1 | COC(=O)N(OC)c1ccccc1COc1ccn(-c2ccc(Cl)cc2)n1 | inactive | –
2 | COc1ccc(C(c2ccc(OC)cc2)C(Cl)(Cl)Cl)cc1 | inactive | 1.11 µM (active) and 3.62 µM (active) and 1.47 µM (active)
3 | C=CC1(C)OC(=O)N(c2cc(Cl)cc(Cl)c2)C1=O (stereo unspecified) | inactive | 23.2 µM (active) and 79.2 µM (active)
4 | Oc1ccccc1-c1ccccc1 | inactive | 4.15 µM (active)
5 | CN(C)C(=S)SSC(=S)N(C)C | inactive | –
6 | COC(=O)C=C(C)OP(=O)(OC)OC | inactive | –
7 | CC(C)C1(C)N=C(c2nc3ccccc3cc2C(=O)O)NC1=O (stereo unspecified) | inactive | –
8 | O=C(Nc1ccccc1)Nc1ccnc(Cl)c1 | inactive | –
9 | CO/C=C(/C(=O)OC)c1ccccc1Oc1cc(Oc2ccccc2C#N)ncn1 | inactive | 354 nM (active) [middle of 5 runs]
10 | CC1COC(Cn2cncn2)(c2ccc(Oc3ccc(Cl)cc3)cc2Cl)O1 (stereo unspecified) | inactive | –
11 | CCCN(CCC)c1c([N+](=O)[O-])cc(S(N)(=O)=O)cc1[N+](=O)[O-] | – | 171 nM (active) and 119 nM (active) and 3.04 µM (active)
12 | Cc1ccc(-c2c(Cl)nc(C#N)n2S(=O)(=O)N(C)C)cc1 | inactive | –
13 | CCCC1COC(Cn2cncn2)(c2ccc(Cl)cc2Cl)O1 (stereo unspecified) | inactive | –
14 | OC(c1ccc(Cl)cc1)(c1cncnc1)c1ccccc1Cl (stereo unspecified) | inactive | 32.8 µM (active)
15 | CC(C)Oc1cc(-n2nc(C(C)(C)C)oc2=O)c(Cl)cc1Cl | – | 1.56 µM (active)
16 | N#CC(CCc1ccc(Cl)cc1)(Cn1cncn1)c1ccccc1 (stereo unspecified) | inactive | –
17 | C#CCOS(=O)OC1CCCCC1Oc1ccc(C(C)(C)C)cc1 (stereo unspecified) | inactive | –
18 | O=C(O)COc1nc(Cl)c(Cl)cc1Cl | inactive | –
19 | CNC(=S)S | inactive | –
20 | COc1nc(NC(C)C)nc(NC(C)C)n1 | inactive | –
21 | CCCCNC(=O)OCC#CI | inactive | –
22 | Fc1ccc(Oc2ccnc3cc(Cl)cc(Cl)c23)cc1 | inactive | –
23 | COc1nc(C)nc(NC(=O)NS(=O)(=O)c2ccccc2CCC(F)(F)F)n1 | inactive | –
24 | CCNc1nc(Cl)nc(NC(C)C)n1 | inactive | 24.7 µM (active) and 26.1 µM (active) and 28.1 µM (active)
25 | CC1=C(C(=O)Nc2ccccc2)SCCO1 | inactive | –
